Data on 29 compounds can be found in ChEMBL document CHEMBL1157539, “Thousands of chemical starting points for antimalarial lead identification” (Nature, 2010).

Common to all, as to assay type: functional
Test [1] concerns Plasmodium falciparum. Description: GSK_TCMDC: Inhibition of Plasmodium falciparum 3D7 in whole red blood cells, using parasite LDH activity as an index of growth. Test compounds present at 2uM.
The test system of test [2] is Plasmodium falciparum. Description: GSK_TCMDC: Inhibition of Plasmodium falciparum Dd2 in whole red blood cells, using parasite LDH activity as an index of growth. Test compounds present at 2uM.
The subject of a further test is HepG2. Description: GSK_TCMDC: Percent inhibition of human HepG2 cell line. Test compounds present at 10uM.

Molecules are shown by their SMILES.

Regarding `COc1cc(NC2=C(c3ccccc3)C(=O)c3ccccc32)ccn1`, the Inhibition with Plasmodium falciparum [1] turned out to be 96%; with Plasmodium falciparum [2], 96%; in the test with HepG2 it was 7%.
As to `Cc1cc(OCC2CCCO2)c2cc(NC(=O)C(=O)Nc3ccc4nc(C)cc(OCC5CCCO5)c4c3)ccc2n1` (configuration not stated), the Inhibition is on record as 96% with Plasmodium falciparum [1], 32% in the test on Plasmodium falciparum [2] and 7% in the test on HepG2.
The like results for `CCOC(=O)c1ccc2[nH]c(-c3ccc(C(=O)NCc4ccc(C(C)(C)C)cc4)cc3)nc2c1` were, in that order, 94%, 34% and 0%.
In the same order, the values of `CCCCCC(C)C(C)c1cc(O)c2c(c1)OC(C)(C)C=C2c1cc[n+]([O-])cc1` (configuration not stated) are 91%, 2% and 11%.
The like results for `CCN1CCN(C(=O)NC(C(=O)N(C)Cc2ccc(-c3ccc(C(F)(F)F)cc3)cc2)c2cccs2)C(=O)C1=O` (configuration not stated) were, in that order, 99%, 95% and 0%.
Take `NC12CC3CC(CC(C3)C1)C2` [AMANTADINE]: the figures for the Inhibition with Plasmodium falciparum [1], in the test with Plasmodium falciparum [2] and in the test on HepG2 were 98%, 0% and 31%, respectively.
In the same order, the values of `CCOc1ccc2c(N/N=C/c3cccc([N+](=O)[O-])c3)cc(C)nc2c1` are 100%, 97% and 4%.
The like results for `Cc1cc(N[C@@H](CC(C)C)C(=O)NCCOc2ccccc2)nc(NCC2CCCCC2)n1.O=C(O)C(F)(F)F` were, in that order, 97%, 53% and 24%.
In the same order, the values of `O=C(CC1CCCC1)Nc1ccc2c(c1)CCC2` are 93%, 0% and 0%.
For the compound `Cc1cc(C2CCN(CCCCNC(=O)c3ccc(-c4ccc(C(F)(F)F)cc4)cc3)CC2)c(C)cc1OCCO`, the Inhibition was 99% in the test with Plasmodium falciparum [1], 3% in the test on Plasmodium falciparum [2] and 31% with HepG2.
In the case of `Cl.O=C(Nc1cccc(Cl)c1Cl)N1CCc2cc3nccc(N4CCN5CCC[C@H]5C4)c3cc21`, the Inhibition in the test on Plasmodium falciparum [1] is listed as 98%; in the test on Plasmodium falciparum [2] it was 100%; with HepG2, 9%.
For the compound `COC(=O)c1ccc2nc(-c3cc(-c4cccc(-c5ccccc5)c4)cnc3N)[nH]c2c1`, the Inhibition with Plasmodium falciparum [1] was 100%; in the test on Plasmodium falciparum [2] it was 61%; in the test on HepG2, 25%.
Consider `CCCCN1Cc2c(n(CC(=O)Nc3ccccc3)c3cc(-c4ccccc4)nn3c2=O)C1=O`, for which the Inhibition in the test with Plasmodium falciparum [1] worked out at 92%; in the test on Plasmodium falciparum [2] it was 60%; in the test on HepG2, 1%.
The like results for `O=C(Nc1cccc(CN2CCCN(Cc3ccc4c(c3)OCO4)CC2)c1)c1ccc(Cl)c(Cl)c1.O=C(O)C(F)(F)F` were, in that order, 92%, 10% and 34%.
Consider `COc1c(C)[nH]c(C)c(-c2ccc(Oc3cccc(C(F)(F)F)c3)cc2)c1=O`, for which the Inhibition with Plasmodium falciparum [1] is reported as 98%; with Plasmodium falciparum [2] it was 96%; in the test on HepG2, 40%.
The like results for `O=C(Nc1ccc(-c2nc3ccccc3[nH]2)cc1)c1cncc(Br)c1` were, in that order, 95%, 49% and 35%.
The like results for `CCN(CC)CCCCCNc1c2ccc(Cl)cc2nc2ccc(OC)cc12.Cl` were, in that order, 99%, 99% and 96%.
In the same order, the values of `O=C(Nc1cccc(-c2cccc(-c3nc4cc(F)ccc4[nH]3)c2)c1)c1c[nH]cn1` are 100%, 87% and 13%.
As to `COc1cc2nc(NCCc3ccccc3)nc(NCc3ccc(C#N)cc3)c2cc1OC`, the values for the Inhibition with Plasmodium falciparum [1], in the test with Plasmodium falciparum [2] and in the test on HepG2 were 100%, 100% and 52%, respectively.
`CCOC(=O)c1nc(-c2cccc(F)c2)[nH]c1N.Cl`: the Inhibition with Plasmodium falciparum [1] amounted to 98%; with Plasmodium falciparum [2], 2%; with HepG2, 0%.
In the same order, the values of `COc1cccc(OCC2CCCN(CCCCNC(=O)c3ccc(NC(=O)c4ccc(Cl)cc4)cc3)C2)c1` (configuration not stated) are 100%, 49% and 33%.
As to `CCOC(=O)NC1=NC(C)(C)N(OCCCOc2cc(Cl)c(Cl)cc2Cl)C(NC(=O)OCC)=N1`, the Inhibition in the test with Plasmodium falciparum [1] amounted to 91%; in the test with Plasmodium falciparum [2], 97%; in the test on HepG2, 63%.
`COc1ccc2[nH]c(C)cc(=NN=Cc3ccncc3)c2c1`: the Inhibition is given as 100% in the test on Plasmodium falciparum [1], 68% in the test with Plasmodium falciparum [2] and 6% with HepG2.
The like results for `Cl.O=C(OCC1CCN(Cc2ccccc2)C1)c1ccc(Cl)cc1` (configuration not stated) were, in that order, 100%, 4% and 0%.
In the same order, the values of `CCN(CC)C(=O)C1CCCN(C(=O)Nc2cc(C(F)(F)F)cc(C(F)(F)F)c2)C1` (configuration not stated) are 86%, 98% and 0%.
The like results for `O=C(Nc1cc(F)cc(F)c1)N1CCOC(CCN2CCC3(CCc4ccccc43)CC2)(c2ccc(Cl)c(Cl)c2)C1` (configuration not stated) were, in that order, 100%, 86% and 32%.
Turning to `CO/C(=C\C=C\c1cc2cc(Cl)c(Cl)cc2[nH]1)C(=O)NC1CC2CCCC(C1)N2C` (configuration not stated), the Inhibition stood at 93% with Plasmodium falciparum [1], 51% in the test on Plasmodium falciparum [2] and 42% with HepG2.
For `COc1cc(Cn2ccc3c4c(N)nc(N)nc4ccc32)cc(OC)c1OC`, the Inhibition came to 94% with Plasmodium falciparum [1], 97% in the test on Plasmodium falciparum [2] and 66% in the test on HepG2.
In the same order, the values of `COc1ccc(CNCCCCCCCNCc2ccc(Cl)c(Cl)c2)cc1Cl` are 90%, 18% and 27%.
